# Laboratory results published in PubChem BioAssay.
# Results filed as inconclusive are left out. Active and inactive are the calls of the source.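 The calls were made as follows, unless noted: active = viability at or below 10% of carrier control in both of two separate runs; inconclusive = viability at or below 10% in only one of the two runs; inactive = the rest.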
# Experiments:
# [1] = reducers of endogenous Her2 protein level, primary screen, SKBR3 breast tumor cells, AlphaScreen, ATP viability (AID 461;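 active = Her2 level under about 52% in both replicate screens, with viability over 70% of control, limit read from the data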;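 as to Her2 level: lower value means less Her2 protein in the cells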;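 as to viability: percent of carrier control wells set as 100% viability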); details: 18-24 h, measured here: SKBR3 viability, ATP luminescence, at 10 µM
# [2] = biological target: Receptor tyrosine-protein kinase erbB-2 (Homo sapiens) (UniProt P04626); experiment: as above; details: 18-24 h, at 10 µM, stronger effect = lower value
# Chain of Receptor tyrosine-protein kinase erbB-2 (Homo sapiens) (P04626 whole entry, looked up): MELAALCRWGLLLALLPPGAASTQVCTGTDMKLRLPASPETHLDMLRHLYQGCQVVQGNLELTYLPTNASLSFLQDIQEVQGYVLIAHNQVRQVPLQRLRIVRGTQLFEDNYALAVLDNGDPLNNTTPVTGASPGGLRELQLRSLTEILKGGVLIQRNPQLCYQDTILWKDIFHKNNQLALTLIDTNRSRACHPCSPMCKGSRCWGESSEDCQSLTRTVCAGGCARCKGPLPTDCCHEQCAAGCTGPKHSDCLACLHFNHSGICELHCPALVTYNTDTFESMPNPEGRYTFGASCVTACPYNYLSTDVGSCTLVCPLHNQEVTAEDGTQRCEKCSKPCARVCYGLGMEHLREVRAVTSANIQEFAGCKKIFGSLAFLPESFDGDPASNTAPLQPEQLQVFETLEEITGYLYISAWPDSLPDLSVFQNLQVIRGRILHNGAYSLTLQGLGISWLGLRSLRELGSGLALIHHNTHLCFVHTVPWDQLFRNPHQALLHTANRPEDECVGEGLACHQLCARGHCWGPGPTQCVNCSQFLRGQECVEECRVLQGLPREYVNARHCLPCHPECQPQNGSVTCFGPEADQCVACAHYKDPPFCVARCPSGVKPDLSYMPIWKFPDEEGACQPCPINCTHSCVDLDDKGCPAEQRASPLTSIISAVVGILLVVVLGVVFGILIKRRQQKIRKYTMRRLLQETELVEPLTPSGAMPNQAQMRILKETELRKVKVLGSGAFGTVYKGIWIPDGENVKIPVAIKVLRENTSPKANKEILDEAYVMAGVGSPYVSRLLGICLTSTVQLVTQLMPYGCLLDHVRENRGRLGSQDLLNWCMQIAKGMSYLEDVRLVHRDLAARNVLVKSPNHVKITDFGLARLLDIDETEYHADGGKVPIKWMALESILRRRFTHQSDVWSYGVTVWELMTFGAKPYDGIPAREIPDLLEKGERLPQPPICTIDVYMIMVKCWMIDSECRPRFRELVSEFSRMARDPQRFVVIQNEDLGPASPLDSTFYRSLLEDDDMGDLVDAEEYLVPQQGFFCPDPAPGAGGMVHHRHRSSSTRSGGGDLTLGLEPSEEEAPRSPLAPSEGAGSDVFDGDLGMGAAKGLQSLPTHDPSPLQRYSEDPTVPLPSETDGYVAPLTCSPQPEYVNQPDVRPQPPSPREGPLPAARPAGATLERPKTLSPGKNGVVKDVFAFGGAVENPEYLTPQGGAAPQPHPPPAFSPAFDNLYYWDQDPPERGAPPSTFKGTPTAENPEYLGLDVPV
# [3] = SK-BR-3 cell growth inhibitors, pilot screen, 24 h, human (AID 572); details: SK-BR-3 viability, CellTiter-Glo luminescence, at 10 µM, stronger effect = lower value;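 also: compound exposure lasted between 18 and 24 h rather than exactly 24 h; 100% = carrier-treated control wells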
# [4] = HUVEC growth inhibition – cell-based, human, primary screen (AID 575;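 active = viability at or below 30% in both replicate assays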;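 also: 100% = median of untreated cell wells with 0.1% DMSO on each plate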); details: HUVEC proliferation, CellTiter-Glo luminescence, 72 h; at 10 µM; stronger effect = lower value
# [5] = growth inhibitors of H69AR lung tumor, primary screen, human, duplicate replicates (AID 580;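 active = viability at or under a set limit in both replicates, limit being median viability minus 3 SD, cut at about 48% in these data, passing the limit was not always enough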;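 also: 100% = mean luminescence of untreated wells and 0% = no signal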); details: H69AR lung tumor cells viability, ATP luminescence, 72 h; at 10 µM; stronger effect = lower value
# [6] = reversal of MRP1-mediated doxorubicin resistance, pilot screen, H69AR cells, doxorubicin co-treatment (AID 601;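 active = viability loss from added drug above about 55%, and viability with drug at most 40%, in both replicates, limit read from the data, passing the limit was not always enough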); details: CellTiter-Glo, 72 h, at 10 µM; for differential viability (reversal): stronger effect = higher value
# [7] = 384-well plate pilot, post-Golgi transport modulator project, inhibition of yeast transport mutant growth (AID 636; in the data active = inhibition above about 31%); details: absorbance 615 nm, about 18 h, stronger effect = higher value
# [8] = growth suppression of yeast trafficking mutant, preliminary HTS, modulators of trafficking downstream of Golgi apparatus project, 1536-format plate, OD 615 nm (AID 637; in the data active = inhibition above about 30%); details: yeast transport mutant growth, absorbance 615 nm, 18 h; stronger effect = higher value
# [9] = OD615 S. cerevisiae growth inhibition, permissive medium, pilot counter-assay, permissive growth control for S. cerevisiae lifespan shortening project (AID 705;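 active = growth inhibition above 25% in both replicates, a cutoff set 3 SD above the mean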); details: OD615, 24 h, at 10 µM, stronger effect = higher value
# [10] = Restrictive medium S. cerevisiae growth inhibition, OD615, pilot screen of yeast lifespan reduction project, restrictive growth control (AID 706;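 active = growth inhibition above a set limit, 3 SD over mean compound inhibition, in both replicates, cut at about 43% in these data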;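 also: modified DeaD lifespan yeast strain shifted to restrictive glucose medium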); details: OD615, 48 h, at 10 µM, stronger effect = higher value
# [11] = viability gain of MRP-1-high H69AR cells under doxorubicin, pilot screen, MRP-1 activator project, CellTiter-Glo, duplicate (AID 807;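 active = viability increase at or above a cutoff of the median across tested compounds plus 3 SD, cut at about 8.5% in these data, passing the limit was not always enough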;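 also: compound pretreatment 18-22 h then 72 h combined with doxorubicin; 0% = doxorubicin alone and 100% = vehicle without doxorubicin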); details: H69AR viability with doxorubicin, CellTiter-Glo luminescence; at 10 µM; stronger effect = higher value
# [12] = growth suppression of beta-catenin knockout HCT116, pilot screen, human colon tumor cells (AID 823;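 active = cell viability at or below a set limit in both duplicate runs, the limit being the all-compound median minus 4 SD, cut at about 23% in these data, passing the limit was not always enough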;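 also: 0% = wells killed by 20 µM Hyamine and 100% = untreated DMSO cell wells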); details: CellTiter-Glo, 60 h, at 10 µM, stronger effect = lower value
# [13] = growth suppression of PTEN-deleted HCT116, pilot screen, cell-based, HCT116 clonal line, CellTiter-Glo (AID 824;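 active = viability at or below 27.92% in each of two runs, the all-compound median minus 4 SD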;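 also: 0% = 20 µM Hyamine control and 100% = vehicle cell control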); details: 60 h, at 10 µM, stronger effect = lower value
# [14] = inhibitors of the yeast RAM network, pilot screen, dse1pr::URA3 reporter, 5-FOA selection (AID 869;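 active = inhibition over a set limit, the all-compound mean plus 3 SD, in both replicate runs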;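 also: 0% = DMSO wells with no growth and 100% = 10 µM 1-NA-PP1 with full growth; RAM network block rescues cells from 5-FOA so hits raise OD615 growth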); details: S. cerevisiae dse1pr::URA3 5-FOA growth, OD615, 2 d; at 10 µM; stronger effect = higher value; strain carries analog-sensitive mutant Cbk1 kinase
# [15] = RAM signaling pathway blockade in yeast – S. cerevisiae, Pdr1DBD-CYC8 efflux-inhibited sensitized strain, primary screen (AID 1298;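 active = RAM network inhibition above 8.4% in each of two replicates, 3 SD over the compound average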;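 also: 0% = DMSO untreated cells without growth and 100% = 10 µM 1-NA-PP1 full growth; higher means more yeast growth rescued from 5-FOA killing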); details: S. cerevisiae cbk1-as DSE1-URA3 strain, 5-FOA growth OD615, 2 d; at 50 µM; stronger effect = higher value
# [16] = H69AR cells + 2 uM doxorubicin, measured here: viability with 2 uM doxorubicin, stronger effect = lower value
# [17] = H69AR cells, compound alone cytotoxicity
Structure (SMILES),viability [1] [%],Her2 level [2],viability [3],viability [4],viability [5],differential viability (reversal) ([6]; H69AR cells + 2 uM doxorubicin),"viability [6, 16] [%]","viability [6, 17] [%]",inhibition [7],inhibition [8],growth inhibition [9],growth inhibition [10],viability increase [11],viability [12],viability [13],inhibition [14],RAM network inhibition [15]
Cc1nc2ccccc2c2oc(C(=O)NCCN3CCCCC3C)cc12 (stereo not given),81,94% (inactive),81% (inactive),99.5% (inactive),93.1% (inactive),-6.12% (inactive),99.2,93.1,-3.46% (inactive),-3% (inactive),-3.45% (inactive),0.34% (inactive),-2.08% (inactive),66.4% (inactive),70.6% (inactive),1.77% (inactive),-0.67% (inactive)
O=C(OCCN(CCOC(=O)c1ccncc1)S(=O)(=O)c1cccs1)c1ccncc1,102,75.5% (inactive),102% (inactive),99.2% (inactive),104% (inactive),6.43% (inactive),97.3,104,-1.64% (inactive),1.75% (inactive),4.38% (inactive),1.04% (inactive),-2.14% (inactive),102% (inactive),97% (inactive),1.63% (inactive),4.78% (inactive)
CCOc1cccc(-c2nnc3n2N=C(c2cc(OC)ccc2OC)CS3)c1,104,83.5% (inactive),104% (inactive),42.4% (inactive),13.5% (active),-60.8% (inactive),74.2,13.5,-5.87% (inactive),1.75% (inactive),16.2% (inactive),50.3% (active),-3.98% (inactive),19.4% (active),21.2% (active),1.96% (inactive),6.09% (inactive)
Cc1cccc(C(=O)N2CCN(C(=O)c3cccc(C)c3)C(C)C2)c1 (stereo not given),110,116% (inactive),110% (inactive),107% (inactive),90.3% (inactive),2.61% (inactive),87.7,90.3,-1.76% (inactive),24.8% (inactive),-19.2% (inactive),-9.12% (inactive),0.74% (inactive),95.9% (inactive),96.2% (inactive),0.75% (inactive),0.55% (inactive)
Oc1ccccc1-c1nnc(COc2ccc(Cl)cc2Cl)o1,96,97.5% (inactive),96% (inactive),101% (inactive),63.3% (inactive),-12.9% (inactive),76.1,63.3,-8.8% (inactive),0.5% (inactive),-10.2% (inactive),-11.7% (inactive),-1.77% (inactive),92.3% (inactive),86.6% (inactive),1.82% (inactive),7.07% (inactive)
CCCc1cc(=O)oc2c(C)c3occ(C)c3cc12,112,99.5% (inactive),112% (inactive),64.8% (inactive),98.2% (inactive),4.94% (inactive),93.3,98.2,-0.68% (inactive),-3.02% (inactive),-2.79% (inactive),0.83% (inactive),-4.59% (inactive),77.4% (inactive),79.5% (inactive),3.16% (inactive),3.02% (inactive)
O=C(O)COc1ccc(S(=O)(=O)NCCc2ccccc2)cc1,105,103% (inactive),105% (inactive),115% (inactive),106% (inactive),27.5% (inactive),78.8,106,-6.4% (inactive),2.62% (inactive),-6.59% (inactive),10.2% (inactive),-0.3% (inactive),108% (inactive),96.2% (inactive),1.84% (inactive),-2.61% (inactive)
CCN(CC)C1CCCCC1NS(=O)(=O)c1ccc(Cl)cc1 (stereo not given),104,116% (inactive),104% (inactive),90.8% (inactive),101% (inactive),13.1% (inactive),87.8,101,-3.6% (inactive),3.28% (inactive),-12% (inactive),-3.99% (inactive),-1.53% (inactive),86.5% (inactive),92.6% (inactive),1.03% (inactive),5.81% (inactive)
Cc1c(C)n(C)c2ccc(C(=O)NCc3cccs3)cc12,93.5,87.5% (inactive),93.5% (inactive),95.7% (inactive),90.7% (inactive),16.1% (inactive),74.6,90.7,-2.8% (inactive),-4.59% (inactive),-23.4% (inactive),1.59% (inactive),3.39% (inactive),97.5% (inactive),96.8% (inactive),1.61% (inactive),0% (inactive)
O=C(Nc1ccc2c(c1)OCO2)c1ccc(CN2CCOCC2)cc1,97.5,88% (inactive),97.5% (inactive),98.7% (inactive),97.3% (inactive),9.03% (inactive),88.3,97.3,-7.07% (inactive),7.1% (inactive),-6.27% (inactive),-16.3% (inactive),0.57% (inactive),71.3% (inactive),81.5% (inactive),-0.165% (inactive),9.65% (inactive)
CC(C)(C)SCCNC(=O)COc1ccc(Cl)cc1,94.5,90% (inactive),94.5% (inactive),113% (inactive),109% (inactive),19.5% (inactive),89.4,109,-6.89% (inactive),4.1% (inactive),-8.49% (inactive),-12% (inactive),0.22% (inactive),96.2% (inactive),96.9% (inactive),-0.23% (inactive),4.53% (inactive)
CC12CN3CC(C)(CN(C1)C3c1ccc(Cl)cc1Cl)C2=O (stereo not given),97,102% (inactive),97% (inactive),101% (inactive),80.9% (inactive),-7.23% (inactive),88.2,80.9,-2.67% (inactive),-3% (inactive),-17.2% (inactive),-1.12% (inactive),-2.71% (inactive),93.4% (inactive),95.3% (inactive),1.56% (inactive),-0.11% (inactive)
Cc1nnc(NC(=O)c2ccco2)s1,98.5,92.5% (inactive),98.5% (inactive),98.6% (inactive),104% (inactive),7.39% (inactive),96.3,104,-4.13% (inactive),7.21% (inactive),-10.1% (inactive),-8.55% (inactive),4.22% (inactive),94.9% (inactive),97.2% (inactive),0.67% (inactive),0.21% (inactive)
CN(C)c1cc(NC(=O)CN2CCOCC2)c2ccccc2n1,110,100% (inactive),110% (inactive),90.2% (inactive),85.8% (inactive),0.73% (inactive),85,85.8,-5.47% (inactive),7.17% (inactive),-12.2% (inactive),-11% (inactive),-1.8% (inactive),100% (inactive),99.4% (inactive),-0.365% (inactive),0.06% (inactive)
COc1cccc(NC(=O)c2nnn(Cc3ccc(Br)cc3F)c2N)c1,98,89% (inactive),98% (inactive),59.4% (inactive),72% (inactive),2.77% (inactive),69.2,72,-3.33% (inactive),2.46% (inactive),-7.21% (inactive),-5.7% (inactive),-0.51% (inactive),94.5% (inactive),95.7% (inactive),1.61% (inactive),5.85% (inactive)
Cc1c(Cl)cccc1NC(=O)CCN1CCCCC1,100,92% (inactive),100% (inactive),100% (inactive),101% (inactive),6% (inactive),94.9,101,-2.8% (inactive),0.16% (inactive),-7.21% (inactive),2.33% (inactive),-1.01% (inactive),100% (inactive),96.4% (inactive),0.655% (inactive),4.96% (inactive)
CCn1cc(C(=O)N2CCOCC2)c(=O)c2cc(S(=O)(=O)N(C)C3CCCCC3)ccc21,84,89% (inactive),84% (inactive),108% (inactive),106% (inactive),19.7% (inactive),86.7,106,0.26% (inactive),0.5% (inactive),-13.6% (inactive),-19.3% (inactive),-1.73% (inactive),100% (inactive),95.8% (inactive),0.85% (inactive),2.09% (inactive)
CN(C1CCCCC1)S(=O)(=O)c1ccc(S(=O)(=O)N2CCN(CCC#N)CC2)cc1,89.5,92.5% (inactive),89.5% (inactive),98.5% (inactive),103% (inactive),27.9% (inactive),74.8,103,-2.27% (inactive),4.26% (inactive),-11.3% (inactive),-3.55% (inactive),-1.47% (inactive),97.2% (inactive),91.5% (inactive),0.805% (inactive),1.41% (inactive)
CN(C)CCN1C(=O)C(O)=C(C(=O)c2cc3ccccc3o2)C1c1ccc(N(C)C)cc1 (stereo not given),98.5,105% (inactive),98.5% (inactive),94.1% (inactive),90.2% (inactive),1.66% (inactive),88.5,90.2,-3.47% (inactive),1.17% (inactive),-14.2% (inactive),-14.1% (inactive),-0.2% (inactive),105% (inactive),103% (inactive),0.685% (inactive),2.42% (inactive)
CC1Cc2ccccc2N1C(=O)C12CCC(C)(C(=O)C1)C2(C)C (stereo not given),136,123% (inactive),136% (inactive),92.6% (inactive),82.1% (inactive),7.82% (inactive),74.3,82.1,-5.47% (inactive),-4.84% (inactive),-23.2% (inactive),-14.9% (inactive),-0.66% (inactive),85% (inactive),89.9% (inactive),0.8% (inactive),6.06% (inactive)
